Experimental data from PubChem BioAssay AID624255 (Broad Institute, 2012).
“And” between values parts separate entries of the source, which are not always exact repeats. Equal values may be shown once. Among all 77,000 compounds or so, about 4,600 (6%) were called active. About 1% were inconclusive and are not listed. The sample holds actives, similar compounds and a random draw of the others, so the mix is not that of the screen.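 Rule for the calls: active = mean inhibition above about 93%, with at least 55% of replicates each passing it (limit read from the data, passing the limit was not always enough); inconclusive = only one of those two conditions holds; inactive = neither condition holds.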

Test: T. cruzi intracellular proliferation inhibitors, primary screen, cell-based, beta-gal Tulahuen parasites, NIH3T3 host, luminescence (AID 624255)
Details: T. cruzi beta-gal in NIH3T3, GalScreen luminescence, 90 h; at 8.34 µM; active compounds read high

SMILES	inhibition
COc1ccccc1C#Cc1ccc([C@@H]2[C@H](CO)N3CCCCN(CCC(F)(F)F)C[C@@H]23)cc1	42.4% (inactive)
CC(C)C#Cc1ccc([C@H]2[C@H](CO)N3CCCCN(C(=O)c4ccc(F)cc4)C[C@@H]23)cc1	80.8% (inactive)
COc1ccc(CN(C)C[C@H]2Oc3ccc(NS(=O)(=O)c4ccc(C)cc4)cc3C(=O)N([C@@H](C)CO)C[C@H]2C)cc1	37.9% (inactive)
C/C=C/c1ccc([C@H]2[C@@H](CO)N(C(=O)Cc3ccncc3)[C@@H]2CNC(C)=O)cc1	13.1% (inactive)
O=C(C[C@@H]1CC[C@@H]2[C@H](COC[C@H](O)CN2S(=O)(=O)c2ccc(F)cc2)O1)NCc1ccc(Cl)c(Cl)c1	54.2% (inactive)
C[C@@H]1CN([C@H](C)CO)C(=O)c2cc(C#Cc3ccccn3)cnc2O[C@H]1CN(C)Cc1ccccc1	120% (active)
CNC(=O)C[C@@H]1CC[C@@H]2[C@@H](COc3ccc(NC(=O)Cc4cccs4)cc3C(=O)N2C)O1	-40.4% (inactive)
N#C[C@H]1[C@H](c2ccc(C#Cc3ccc(F)cc3)cc2)[C@@H](CO)N1C(=O)C1CCCC1	92.9% (inactive)
CC(C)CC#Cc1cnc2c(c1)C(=O)N([C@H](C)CO)C[C@H](C)[C@@H](CN(C)C(=O)Cc1cccnc1)O2	3.64% (inactive)
CN(C)C(=O)c1ccc(-c2ccc([C@@H]3[C@@H](CO)N4CCCCN(Cc5cncnc5)C[C@@H]34)cc2)cc1	55.5% (inactive)
C[C@H](O)C#Cc1ccc([C@H]2[C@H]3CN(S(=O)(=O)Cc4ccccc4)CCCCN3[C@H]2CO)cc1	110% (active)
CC(C)NC(=O)Nc1ccc2c(c1)C(=O)N(C)[C@H]1CC[C@H](CC(=O)NCC3CCCCC3)O[C@@H]1CO2	22.4% (inactive)
CCCNC(=O)[C@@H]1[C@@H](CO)[C@@H]2Cn3c(ccc(/C=C/c4ccccc4)c3=O)[C@H]1N2CCC	59.6% (inactive)
C[C@@H](O)C#Cc1ccc([C@H]2[C@@H](CO)N3CCCCN(S(=O)(=O)c4ccccc4)C[C@@H]23)cc1	59.2% (inactive)
CN1c2ccc(C#Cc3cccnc3)cc2[C@@H]2[C@@H](CCN2S(=O)(=O)c2ccccc2)[C@H]1CO	89.6% (inactive)
Cc1noc(C)c1S(=O)(=O)Nc1ccc2c(c1)C(=O)N([C@@H](C)CO)C[C@H](C)[C@@H](CN(C)C(=O)Nc1cccc3ccccc13)OCCCC[C@H](C)O2	104% (active)
O=S(=O)(N[C@@H]1CC[C@H](CCn2cc(-c3ccccc3F)nn2)O[C@H]1CO)c1ccc(F)cc1	41.8% (inactive)
O=C(C1CCCC1)N1CCCCN2[C@@H](CO)[C@H](c3ccc(-c4cccc(F)c4)cc3)[C@@H]2C1	111% (active)
CN1C(=O)c2cc(NC(=O)NC3CCCC3)ccc2OC[C@@H]2O[C@@H](CC(=O)O)CC[C@H]21	-32.1% (inactive)
COc1ccc(NC(=O)Nc2ccc3c(c2)[C@H]2C[C@H](CC(=O)NC4CCCCC4)O[C@H](CO)[C@H]2O3)cc1	-22.1% (inactive)
CN(C)CC#Cc1ccc([C@H]2[C@H]3CN(S(=O)(=O)c4ccccc4F)CCCCN3[C@H]2CO)cc1	106% (active)
C[C@@H]1CN([C@H](C)CO)S(=O)(=O)c2ccc(/C=C/c3ccccc3)cc2O[C@@H]1CN(C)Cc1ccccc1	81.9% (inactive)
O=C(C[C@H]1C[C@@H]2c3cc(NC(=O)c4ccc5c(c4)OCO5)ccc3O[C@@H]2[C@@H](CO)O1)NCc1cccnc1	-76.9% (inactive)
CC(C)C#Cc1ccc([C@@H]2[C@@H](CO)N3CCCCN(C(=O)c4ccc5c(c4)OCO5)C[C@H]23)cc1	67.5% (inactive)
C[C@H]1CN([C@@H](C)CO)C(=O)c2cc(C#Cc3ccccc3F)cnc2O[C@H]1CN(C)C	87.2% (inactive)
C[C@H](CO)N1C[C@H](C)[C@H](CN(C)Cc2ccc(C(F)(F)F)cc2)Oc2ccc(NS(=O)(=O)c3ccc(Cl)cc3)cc2C1=O	127% (active)
N#C[C@@H]1[C@@H](c2ccc(-c3ccccc3)cc2)[C@@H](CO)N1C(=O)Cc1ccccc1	31% (inactive)

SMILES	inhibition
CC=Cc1ccc2n(c1=O)C[C@@H]1[C@@H](CO)[C@H](C(=O)NCC3CC3)[C@H]2N1C(=O)c1ccccc1 (mixture of isomers)	35.2% (inactive)
CC(=O)NC[C@@H]1[C@@H](c2ccc(-c3ccccc3F)cc2)[C@@H](CO)N1C(=O)C1CC1	108% (active)
C[C@@H]1CN([C@H](C)CO)C(=O)c2cc(NC(=O)Nc3ccc(F)cc3)ccc2O[C@@H](C)CCCCO[C@@H]1CN(C)CC1CCCCC1	115% (active)
CCS(=O)(=O)Nc1ccc2c(c1)C(=O)N(C)[C@H]1CC[C@H](CC(=O)Nc3ccccc3)O[C@@H]1CO2	49.6% (inactive)
Cc1ccc(S(=O)(=O)N2C[C@@H](O)COC[C@@H]3O[C@@H](CC(=O)N[C@H]4CCN(Cc5ccccc5)C4)CC[C@H]32)cc1	-6.53% (inactive)
C[C@@H]1CN([C@@H](C)CO)S(=O)(=O)c2ccc(C#Cc3ccc(F)cc3)cc2O[C@H]1CN(C)C(=O)c1ccccn1	103% (active)
CC(=O)N(C)C[C@@H]1[C@@H](c2ccc(-c3ccccc3F)cc2)[C@@H](CO)N1C(C)=O	113% (active)
C[C@@H]1CCCCO[C@H](CN(C)C(=O)Cc2ccccc2)[C@@H](C)CN([C@@H](C)CO)C(=O)c2cc(NC(=O)c3ccccc3)ccc2O1	46.7% (inactive)
CC(C)NC(=O)Nc1ccc2c(c1)C(=O)N([C@H](C)CO)C[C@@H](C)[C@@H](CN(C)S(=O)(=O)c1ccc(Cl)cc1)OCCCC[C@H](C)O2	55% (inactive)
C[C@@H]1CN([C@@H](C)CO)C(=O)c2cc(-c3cncnc3)cnc2O[C@H]1CN(C)C(=O)c1cccc(F)c1	0.0585% (inactive)
C[C@@H]1CCCCO[C@@H](CN(C)S(=O)(=O)c2ccc(F)cc2)[C@@H](C)CN([C@@H](C)CO)C(=O)c2cc(NC(=O)Nc3ccc4c(c3)OCO4)ccc2O1	23.6% (inactive)
O=C(C[C@@H]1CC[C@@H](NC(=O)Nc2ccc(F)cc2)[C@H](CO)O1)NCCN1CCCC1	30.1% (inactive)
COCC#Cc1ccc([C@H]2[C@H](CO)N3CCCCN(Cc4ccncc4)C[C@@H]23)cc1	37.4% (inactive)
COc1ccccc1CNC(=O)C[C@@H]1CC[C@H](NC(=O)CN(C)C)[C@@H](CO)O1	18.4% (inactive)
C[C@@H]1CN([C@H](C)CO)C(=O)c2cc(NS(=O)(=O)c3cccs3)ccc2O[C@@H](C)CCCCO[C@H]1CN(C)Cc1ccc(C(F)(F)F)cc1	97.6% (active)
COCC(=O)Nc1ccc2c(c1)C(=O)N(C)C[C@H](OC)[C@@H](C)CN(C(=O)Cc1cccnc1)[C@@H](C)CO2	-9.25% (inactive)
C[C@H](O)C#Cc1ccc2c(c1)O[C@H](CN(C)Cc1cccnc1)[C@@H](C)CN([C@H](C)CO)S2(=O)=O	34.8% (inactive)
Cn1cnc(S(=O)(=O)N2CCCCN3[C@H](CO)[C@@H](c4ccc(-c5ccc(F)cc5)cc4)[C@@H]3C2)c1	11.8% (inactive)
C[C@@H]1CCCCO[C@H](CN(C)Cc2ccc(Cl)c(Cl)c2)[C@@H](C)CN([C@@H](C)CO)C(=O)c2cc(NC(=O)Nc3ccccc3)ccc2O1	70.7% (inactive)
CNC[C@@H]1OCCCC[C@@H](C)Oc2ccc(NS(C)(=O)=O)cc2C(=O)N([C@H](C)CO)C[C@@H]1C	4.76% (inactive)
COc1ccc(CN(C)C[C@@H]2Oc3ccc(NC(=O)Nc4cccc5ccccc45)cc3C(=O)N([C@H](C)CO)C[C@H]2C)cc1	74.4% (inactive)
O=C(Nc1cc(Cl)cc(Cl)c1)N[C@H]1CC[C@@H](CCNS(=O)(=O)c2cccc(F)c2)O[C@H]1CO	117% (active)
Cc1cccc(S(=O)(=O)N2CCCCN3[C@@H](CO)[C@H](c4ccc(-c5cccnc5)cc4)[C@@H]3C2)c1	12.6% (inactive)
CO[C@H]1CN(C)C(=O)c2ccc(NC(C)=O)cc2OC[C@H](C)N(CC2CC2)C[C@@H]1C	5.22% (inactive)
CC(=O)N1[C@H](CNC(=O)C2CC2)[C@@H](c2ccc(-c3cccc(F)c3)cc2)[C@@H]1CO	98.8% (active)
O=C(NCc1ccccc1Cl)[C@H]1[C@H](CO)[C@H]2Cn3c(cccc3=O)[C@H]2N1C(=O)C1CCC1	19.3% (inactive)
CC(C)NC(=O)N(C)C[C@@H]1OCCCC[C@@H](C)Oc2ccc(NC(=O)c3ccccc3)cc2C(=O)N([C@@H](C)CO)C[C@H]1C	30.5% (inactive)

SMILES	inhibition
C[C@H](CO)N1C[C@H](C)[C@H](CN(C)C(=O)Nc2ccc3c(c2)OCO3)Oc2ncc(C#Cc3cccc(F)c3)cc2C1=O	100% (active)
CC(C)CC#Cc1ccc2c(c1)O[C@H](CN(C)Cc1ccncc1)[C@H](C)CN([C@H](C)CO)S2(=O)=O	118% (active)
C[C@@H]1CN([C@@H](C)CO)C(=O)c2cccc(NC(=O)c3cnccn3)c2O[C@H]1CN(C)Cc1ccc(-c2ccccc2)cc1	98.7% (inactive)
CN1C(=O)c2cc(NC(=O)C3CC3)ccc2OC[C@@H]2O[C@@H](CC(=O)NCC3CCCCC3)CC[C@@H]21	-7.09% (inactive)
C[C@@H]1CCCCO[C@@H](CN(C)S(C)(=O)=O)[C@H](C)CN([C@@H](C)CO)C(=O)c2cc(NS(=O)(=O)c3cccs3)ccc2O1	-8.12% (inactive)
C[C@@H]1CN([C@@H](C)CO)C(=O)c2cccc(NC(=O)c3nc4ccccc4s3)c2O[C@H]1CN(C)S(=O)(=O)c1cccs1	82.6% (inactive)
COc1cccc(S(=O)(=O)N2C[C@@H](O)COC[C@H]3O[C@@H](CC(=O)N4CCOCC4)CC[C@@H]32)c1	22.5% (inactive)
CO[C@@H]1CN(C)C(=O)c2cc(NC(=O)C3CCCCC3)ccc2OC[C@@H](C)N(C(=O)Nc2ccc(C(F)(F)F)cc2)C[C@H]1C	15.6% (inactive)
CO[C@@H]1CN(C)C(=O)c2cc(NC(=O)Nc3cccc(F)c3)ccc2OC[C@H](C)N(C)C[C@@H]1C	-11.1% (inactive)
C[C@@H](O)C#Cc1ccc([C@@H]2[C@H]3CN(S(=O)(=O)c4ccccc4)CCCCN3[C@H]2CO)cc1	26.7% (inactive)
Cc1ccc(S(=O)(=O)Nc2ccc3c(c2)CC(=O)N([C@H](C)CO)C[C@@H](C)[C@H](CN(C)S(=O)(=O)c2c(C)noc2C)O3)cc1	-10.8% (inactive)
CNC(=O)C[C@@H]1CC[C@@H]2[C@H](COc3ccc(NC(=O)Nc4ccccc4)cc3C(=O)N2C)O1	7.48% (inactive)
O=C(Nc1ccc(F)cc1)N[C@@H]1CC[C@H](CC(=O)N2CCCCC2)O[C@H]1CO	-3.48% (inactive)
O=C(C[C@@H]1CC[C@H]2[C@@H](COC[C@@H](O)CN2C(=O)c2ccc3c(c2)OCO3)O1)NC1CCCC1	27% (inactive)
Cc1ccc(-c2ccc3c(c2)O[C@H](CN(C)C)[C@@H](C)CN([C@H](C)CO)S3(=O)=O)cc1	107% (active)
C[C@@H]1CN([C@@H](C)CO)S(=O)(=O)c2ccc(C#Cc3ccccc3)cc2O[C@@H]1CN(C)C(=O)Nc1ccccc1	113% (active)
CN1C(=O)c2cc(NC(=O)Nc3ccccc3Cl)ccc2OC[C@H]2O[C@@H](CC(=O)O)CC[C@H]21	15.3% (inactive)
CNC[C@H]1OCCCC[C@@H](C)Oc2ccc(NC(=O)Nc3ccc(C(F)(F)F)cc3)cc2C(=O)N([C@H](C)CO)C[C@H]1C	69.3% (inactive)
COc1ccc(C#Cc2ccc([C@H]3[C@@H](CO)N4CCCCN(C(=O)Nc5ccccc5)C[C@H]34)cc2)cc1	80.4% (inactive)
O=C(C[C@@H]1C[C@H]2c3cc(NC(=O)C4CCOCC4)ccc3O[C@H]2[C@H](CO)O1)NCc1ccc2c(c1)OCO2	40.2% (inactive)
CNC[C@H]1Oc2cc(C#Cc3ccccn3)ccc2S(=O)(=O)N([C@H](C)CO)C[C@@H]1C	92.5% (inactive)
C[C@@H]1CN([C@H](C)CO)S(=O)(=O)c2ccc(C#CC3CCCCC3)cc2O[C@H]1CN(C)C(=O)Cc1ccncc1	92.8% (inactive) and 91.8% (inactive)
COCC#Cc1cnc2c(c1)C(=O)N([C@H](C)CO)C[C@@H](C)[C@@H](CN(C)C(=O)Nc1cccc(F)c1)O2	8.75% (inactive)
CCCNC(=O)N(C)C[C@H]1Oc2ncc(C#Cc3ccncc3)cc2C(=O)N([C@@H](C)CO)C[C@@H]1C	12.1% (inactive)
CCC(=O)N1C[C@@H](C)[C@H](OC)CN(C)C(=O)c2ccc(NC(=O)Nc3ccccc3)cc2OC[C@@H]1C	13.5% (inactive)
C[C@H](CO)N1C[C@H](C)[C@H](CN(C)Cc2ccncc2)Oc2cc(-c3cncnc3)ccc2S1(=O)=O	16.7% (inactive)
